# Assay outcomes: PubChem, several laboratories
# In the library only some 2.3% were active in any assay of this set; here they are far more common.
# Mcl-1 Bim block: disrupts Bim peptide binding to human Mcl-1; Q07820; Bead-based flow cytometry, Bim peptide-Mcl-1 binding; inhibition, % at 10 µM; actives 0.1% (n = 190,000); AID 1009; in the data active = inhibition above about 40%;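 also: 0% = no compound tracer wells and 100% = peptide blocker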
# Target sequence (Q07820 whole entry, looked up): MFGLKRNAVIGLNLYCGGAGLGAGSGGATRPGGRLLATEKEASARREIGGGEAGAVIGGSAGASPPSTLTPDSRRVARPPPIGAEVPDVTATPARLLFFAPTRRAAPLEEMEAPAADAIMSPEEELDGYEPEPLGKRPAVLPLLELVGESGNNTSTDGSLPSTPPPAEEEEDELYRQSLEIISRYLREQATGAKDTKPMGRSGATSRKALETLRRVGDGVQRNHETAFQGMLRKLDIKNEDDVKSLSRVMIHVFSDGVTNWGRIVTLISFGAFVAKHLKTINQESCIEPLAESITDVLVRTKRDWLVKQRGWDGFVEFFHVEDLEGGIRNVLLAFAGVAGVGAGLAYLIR
# MCL1-BIM inh: MCL1-BIM-BH3 interaction inhibition (human). Q07820. GST-MCL1 / FITC-Bim-BH3 fluorescence polarization. inhibition, % at 10.9 µM. actives 0.68% (n = 320,000). AID 2057;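 active = inhibition above the mean inhibition of all tested compounds plus 3 SD, set per campaign, cut at about 40% in these data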;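 also: 0% = DMSO wells and 100% = unlabeled Bim-BH3 peptide control; higher means more loss of mP so more displacement of Bim peptide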
# Mcl1-Bid inh: disrupts binding of human Mcl-1 to Bid peptide. Q07820. TR-FRET Mcl-1/Bid-Dy647 peptide binding, 1536-well. inhibition, % at 21.7 µM. actives 0.97% (n = 220,000). AID 1021;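 active = compounds that cut the binding signal by more than half at the single screening dose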;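 also: His-tagged Mcl-1 with europium anti-His antibody binding Bid BH3 peptide; 0% = Mcl-1 plus peptide wells and 100% = peptide-only wells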
# Mcl1-Noxa inh: Mcl-1/Noxa interaction inhibition. Q07820. TR-FRET Mcl-1/Noxa peptide binding, 2 h. inhibition, % at 21.7 µM. actives 1.5% (n = 220,000). AID 1022;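 active = compounds that cut the protein-peptide binding signal by more than 50% relative to plate controls in a single-dose test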;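 also: His-tagged Mcl-1 with rhodamine Noxa BH3 peptide and terbium anti-His antibody; 0% = Mcl-1 plus Noxa peptide wells and 100% = peptide-only wells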
# GLD-1 RNA inh: GLD-1-TGE RNA interaction inhibition (C. elegans) | inhibition, % at 5.96 µM | actives 0.44% (n = 320,000) | AID 2280 | purified GLD-1 + fluorescein TGE RNA, fluorescence polarization | Q17339;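 active = percent inhibition above a per-plate cutoff, the plate mean of test compounds plus 3 SD, cut at about 30% in these data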;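 also: 0% = DMSO wells with GLD-1 and probe and 100% = wells lacking GLD-1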
# BCLXL inh: blocks human Bcl-xL binding to Bim BH3 peptide | Q07817 | GST-Bcl-xL / FITC-Bim BH3 peptide fluorescence polarization | actives 0.7% (n = 320,000) | AID 2129 | inhibition, % at 10.9 µM;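 active = inhibition above the mean of all tested compounds plus 3 SD, cutoff set per campaign, cut at about 30% in these data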;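 also: 0% = DMSO wells and 100% = unlabeled Bim-BH3 peptide competitor; inhibitors lower millipolarization by displacing the labeled peptide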
# Target sequence (Q07817 whole entry, looked up): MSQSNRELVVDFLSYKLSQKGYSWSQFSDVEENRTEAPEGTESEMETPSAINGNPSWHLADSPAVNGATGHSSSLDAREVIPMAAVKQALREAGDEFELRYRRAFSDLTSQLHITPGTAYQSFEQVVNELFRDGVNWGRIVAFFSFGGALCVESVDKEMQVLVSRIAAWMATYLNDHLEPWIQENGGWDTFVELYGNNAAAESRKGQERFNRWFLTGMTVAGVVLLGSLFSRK
# Active calls of the source: *; . = no result shown.
SMILES,Mcl-1 Bim block,MCL1-BIM inh,Mcl1-Bid inh,Mcl1-Noxa inh,GLD-1 RNA inh,BCLXL inh
CCOC(=O)C1CCN(CC(=O)N2CCc3ccccc32)CC1,.,5.2,.,.,-1.6,1.7
Cc1cccc(NC(=O)CSc2nnc(-c3ccco3)o2)c1C,-1.0,2.4,-14.3,54.2*,-3.2,5.2
Cc1c(C(=O)NC2CCCCC2)oc2ccc(F)cc12,.,-0.4,.,.,2.4,4.4
COc1ccccc1NCC(=O)c1ccc(C)c(C)c1,.,-1.3,.,.,8.4,0.4
O=C(CCNC(=O)c1ccc(Cl)cc1)NN1C(=O)NC2(CCCCC2)C1=O,.,2.8,.,.,0.2,1.7
O=C(Nc1cccc(Oc2ccc(C(=O)O)c(C(=O)O)c2)c1)c1ccc(-c2ccccc2)cc1,.,11.5,-49.2,80.0*,3.6,8.2
COc1ccc(C(C)=O)cc1COc1ccc(Cl)cc1Cl,.,-1.8,92.5*,-11.2,3.5,5.1
COC(=O)c1ccc(-c2c(-c3ccccc3)ncc3cc(F)ccc23)cc1,.,-6.2,.,.,-0.6,-5.6
[O-]/[N+](=C\c1ccc(OC(F)F)cc1)c1ccccc1,-3.0,0.5,-9.6,-5.2,-0.7,4.7
c1ccc(Nc2c(-c3ccco3)nc3ccccn23)cc1,-4.0,5.9,-40.4,17.5,-3.5,6.6
COc1ccc(C2NC3=C(CCC3)C3(C#N)C(OC)(OC)N=C(N)C23C#N)cc1 (stereo unspecified),0.0,31.8,-18.8,13.7,20.1,31.3*
COc1cc(C2C(C#N)=C(N)N(c3sc4c(c3C#N)CCCC4)C3=C2C(=O)CC(C)(C)C3)cc(OC)c1OC (stereo unspecified),0.0,0.3,-29.3,10.4,-1.4,8.4
O=C(c1ccc(S(=O)(=O)NCC2CCCO2)cc1)N1CCN(c2ccccc2F)CC1 (stereo unspecified),4.0,12.5,11.6,-4.1,0.8,12.1
O=C(NCC(=O)N1CCN(C(=O)c2ccco2)CC1)c1ccc(Cl)cc1,.,6.9,.,.,4.6,1.6
CN(C)CCN(Cc1ccc(Cl)cc1)c1ccccn1,-1.0,-3.1,0.7,60.5*,2.4,4.3
COc1ccc(CN(C(=O)c2cc3ccccc3oc2=O)C2CCCCC2)cc1OC,-5.0,4.4,-13.2,10.6,-1.1,-0.5
CC1CCN(c2nc(-c3ccc(F)cc3)cc(C(F)(F)F)n2)CC1,-1.0,-0.6,-10.3,-5.6,-2.9,5.4
COc1ccc(C(=O)Nc2cccc(/C=C/c3nc4ccccc4c(=O)[nH]3)c2)cc1,.,-12.6,42.7,57.2*,2.2,-8.9
Cc1sc2ncnc(N(C)CCc3ccccn3)c2c1C,.,-8.0,23.6,-13.5,-6.0,3.0
CCc1nc(C)ccc1OCC(=O)NCCCN(C)C,-3.0,0.5,55.0*,32.2,7.7,-3.3
CCCn1c(NCc2ccco2)nc2c1c(=O)n(C)c(=O)n2C,-2.0,-0.3,-37.2,5.1,1.5,2.4
COc1ccc(NC2CCCN(C(=O)CSc3ccccc3)C2)cc1 (stereo unspecified),.,-0.8,.,.,-2.4,2.0
Cc1ccc2c(=O)n3c(nc2c1)C(CC(C)C)NC(=O)c1ccc(Cl)cc1-3 (stereo unspecified),.,.,.,.,7.2,.
CC1CCCCC1NC(=O)COC(=O)c1c2c(nc3ccccc13)/C(=C/c1ccco1)CC2 (stereo unspecified),8.0,-14.5,-46.8,51.9*,1.1,4.2
CCN1CCN(CC(=O)Nc2cc3c(cc2C(C)=O)OCO3)CC1,2.0,8.2,58.5*,21.2,-4.8,5.9
SMILES,Mcl-1 Bim block,MCL1-BIM inh,Mcl1-Bid inh,Mcl1-Noxa inh,GLD-1 RNA inh,BCLXL inh
CCOC(=O)c1cc2c(=O)n3cccc(C)c3nc2n(Cc2ccco2)c1=NC(=O)c1cccnc1,13.0,.,-13.8,68.8*,.,.
Cn1c(SCC(=O)Nc2ccc3nc(SCC(=O)N4CCCC4)sc3c2)nnc1-c1ccccc1,-8.0,28.7,35.2,97.1*,-0.4,10.8
O=C(CN1C(=O)NC2(CCCCCCC2)C1=O)N1CCc2ccccc2C1,0.0,-3.8,-3.8,2.6,1.8,2.9
Cc1ccc(C(=O)NN2CC(O)=C(c3nc(-c4cccc([N+](=O)[O-])c4)cs3)C2=N)cc1,4.0,10.1,5.2,56.4*,-1.3,8.3
NC(=O)c1cc(N2C(=O)C=CC2=O)ccc1Cl,0.0,16.6,-54.4,68.2*,6.3,10.0
NC(=O)c1ccc(N=Nc2c(-c3ccccc3)[nH]n(-c3ccccc3)c2=O)cc1,-2.0,-1.7,-6.6,-1.4,-3.4,5.4
COc1ccc(C(=O)Nc2cccc(/C=C(\CCC(=O)O)c3nc4ccccc4s3)c2)cc1,.,-3.1,-61.0,85.2*,1.1,3.8
CCCCNC(=O)Nc1nnc(-c2ccccc2)o1,2.0,8.0,59.1*,10.1,2.5,2.4
COCCn1cnnc1SCC(=O)Nc1cccc(S(=O)(=O)N2CCCCCC2)c1,-1.0,-23.5,53.8*,1.6,-1.4,-7.2
Nc1c2c(nc3ccccc13)CCCC2,-2.0,-2.3,8.1,51.5*,3.4,-3.6
COc1cc(C2C(C#N)=C(N)Oc3cc(C)oc(=O)c32)cc2c1OCO2 (stereo unspecified),0.0,2.1,-5.7,51.1*,-4.3,12.2
COc1ccccc1OCC(=O)NNC(=O)Nc1ccc(Cl)cc1,2.0,-4.9,-24.6,12.7,0.4,-2.9
CCOc1ccc(N/C(C)=C/C(=O)c2ccc3c(c2)OCCO3)cc1,.,1.3,-27.7,17.4,4.6,1.9
NS(=O)(=O)c1ccc(NC(=S)NC(=O)/C=C/c2ccco2)cc1,-2.0,8.0,32.2,88.7*,4.6,13.0
CC1=C(C#N)C(=O)N(C2CCS(=O)(=O)C2)C(=O)/C1=C\c1ccco1 (stereo unspecified),.,105.4*,60.5*,109.6*,13.6,49.3*
CCc1cccc(CC)c1NC(=S)N1CCn2cccc2C1c1cccnc1 (stereo unspecified),22.0,8.4,75.4*,17.0,3.7,3.3
Cc1csc(NC(=O)CSc2nc(=O)[nH]c3c2CCCC3)n1,.,12.6,.,.,13.0,5.7
COc1nc(C)nc(NC(=O)NS(=O)(=O)c2ccc(C)cc2)n1,-5.0,-3.6,-12.3,65.2*,5.9,5.1
CC12CC(NC(=O)N1Cc1ccccc1)c1ccccc1O2 (stereo unspecified),-2.0,0.1,-18.9,6.7,3.2,-1.9
